In the library only some 0.99% were active in any assay of this set; here they are far more common.
Keap1-Nrf2 PPI: inhibitors of human Keap1-Nrf2 protein-protein interaction; Keap1 Kelch-Nrf2 peptide fluorescence polarization, 1536-well; inhibition, % at 9.4 µM; AID 504523; actives 0.15% (n = 340,000); Q14145; in the data active = inhibition above about 12%;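 also: human Keap1 Kelch domain with fluorescein labeled Nrf2 9mer peptide probe; 0% = neutral control wells and 100% = peptide positive control; higher means more block of Keap1 binding to Nrf2 peptide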
LANA DNA inh: inhibitors of KSHV LANA C-terminal domain DNA binding; inhibition, % at 9 µM; MBP-C-LANA/FAM-LBS DNA binding, fluorescence polarization; actives 0.078% (n = 340,000);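 active = highest replicate inhibition at or above 60% at 9 µM, even if other replicates fall short; inactive = all replicates below 60% inhibition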;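 also: 0% = neutral control wells and 100% = 4 µM acridine orange control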
cardiac RTF act: cardiac RTF calcium sensitization; AID 493008; activation, % at 7.2 µM; IANBD-labeled TnC RTF fluorescence at EC20 calcium; 0% EC20 calcium, 100% full calcium; actives 0.24% (n = 340,000);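 active = activation above the mean over all tested compounds plus 3 SD, cut at about 30% in these data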;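 also: rise in fluorescence read as greater calcium sensitivity of cardiac thin filaments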
Cardiac RTF inh: cardiac RTF calcium desensitization; P19429+P45379; inhibition, % at 7.15 µM; actives 0.12% (n = 340,000); IANBD-labeled cardiac RTF, Ca2+ fluorescence;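 active = inhibition above the mean inhibition of all tested compounds plus 3 SD, cut at about 17% in these data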;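 also: assay run at fixed EC70 calcium of 1.6 mM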
LANA-H2A inh: blocks KSHV LANA binding to histone H2A/H2B. cell-free LANA-H2A/H2B peptide, fluorescence polarization. Q9QR71. inhibition, % (concentration not given with the values). AID 2629. actives 0.6% (n = 320,000); in the data active = inhibition mostly above about 10%, no sharp cut-off; inactive = mostly below about 6.7%
Target sequence (Q9QR71 whole entry, looked up): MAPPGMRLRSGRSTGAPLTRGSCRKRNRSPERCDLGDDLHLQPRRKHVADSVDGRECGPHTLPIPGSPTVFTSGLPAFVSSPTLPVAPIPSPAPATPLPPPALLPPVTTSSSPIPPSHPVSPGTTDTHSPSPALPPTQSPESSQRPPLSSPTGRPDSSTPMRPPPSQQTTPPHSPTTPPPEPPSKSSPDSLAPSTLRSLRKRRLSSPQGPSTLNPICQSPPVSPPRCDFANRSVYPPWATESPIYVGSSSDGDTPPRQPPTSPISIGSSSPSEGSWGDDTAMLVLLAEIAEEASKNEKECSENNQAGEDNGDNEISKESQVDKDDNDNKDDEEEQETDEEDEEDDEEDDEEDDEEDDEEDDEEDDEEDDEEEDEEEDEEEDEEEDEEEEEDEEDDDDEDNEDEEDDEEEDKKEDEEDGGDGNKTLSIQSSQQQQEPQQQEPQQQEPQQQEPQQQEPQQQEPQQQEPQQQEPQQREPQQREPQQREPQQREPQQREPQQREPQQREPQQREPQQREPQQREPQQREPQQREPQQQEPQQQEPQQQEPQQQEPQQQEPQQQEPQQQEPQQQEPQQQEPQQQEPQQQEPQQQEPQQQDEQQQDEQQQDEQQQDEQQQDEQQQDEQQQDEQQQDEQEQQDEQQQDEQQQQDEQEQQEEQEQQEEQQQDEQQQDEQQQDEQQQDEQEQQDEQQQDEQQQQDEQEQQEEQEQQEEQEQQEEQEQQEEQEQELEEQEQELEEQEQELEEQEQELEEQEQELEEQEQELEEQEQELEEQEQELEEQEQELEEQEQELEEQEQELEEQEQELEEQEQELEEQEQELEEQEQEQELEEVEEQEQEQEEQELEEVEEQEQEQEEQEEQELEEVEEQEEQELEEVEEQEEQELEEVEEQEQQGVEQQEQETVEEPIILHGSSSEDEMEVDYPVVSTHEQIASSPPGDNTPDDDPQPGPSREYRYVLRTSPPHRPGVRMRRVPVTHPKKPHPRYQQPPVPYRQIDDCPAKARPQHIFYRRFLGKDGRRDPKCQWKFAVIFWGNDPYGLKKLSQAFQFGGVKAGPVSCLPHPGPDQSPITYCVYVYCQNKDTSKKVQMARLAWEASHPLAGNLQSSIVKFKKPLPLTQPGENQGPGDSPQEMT
* = called active by the depositor; i = inactive; . = not tested or not shown; + = active, no number; ! = repeats disagree.

SMILES	Keap1-Nrf2 PPI	LANA DNA inh	cardiac RTF act	Cardiac RTF inh	LANA-H2A inh
CC(=O)Oc1ccc(N2C(=O)C3C(C2=O)C2C=CC3C23CC3)cc1[N+](=O)[O-] (stereo unspecified)	2.7	-0.9	-8.6	-4.4	10.6*
COc1cc(/C=C(\C#N)c2nc3ccccc3s2)ccc1OCC(=O)Nc1ccccc1	10.9	7.7	33.9*	-22.9	-2.8
COc1ccc(NC(=O)CSc2nc(O)cc(=O)n2-c2ccccc2OC)cc1	0.5	2.8	-0.9	-6.2	-3.5
C[C@@H](C(=O)OCC(=O)NCCc1ccc(S(N)(=O)=O)cc1)N1C(=O)C2CCCCC2C1=O (stereo partly specified)	-2.2	-2.3	10.6	-13.2	-0.1
CC(C(=O)Nc1ccc(S(=O)(=O)N2CCCCC2)cc1)N1CCN(c2ccccn2)CC1 (stereo unspecified)	.	.	.	.	138.4*
CCOc1ccc(NC(=O)NC2CCS(=O)(=O)C2)cc1 (stereo unspecified)	-2.7	-1.1	1.0	-22.1	-4.8
CC1(C)O[C@@H]2C[C@H]3[C@@H]4C[C@H](F)C5=CC(=O)C=C[C@]5(C)[C@@]4(F)[C@@H](O)C[C@]3(C)[C@]2(C(=O)CO)O1	-2.0	0.0	0.7	-12.8	34.3*!
Cc1cc(Cl)ccc1NNC(=O)c1cccs1	-4.3	0.3	5.2	1.2	0.7
COc1cccc(Cl)c1NC(=O)N1CCN(c2ccnc3cc(Cl)ccc23)CC1	-7.3	-1.4	2.5	-20.6	39.6*
Cc1ccc2[nH]c(CNC(=O)c3ccc(F)cc3)cc2c1	-1.1	2.1	-0.6	-7.5	-2.7
CN1CCN(CCCNC(=O)Nc2cccc3ccccc23)CC1	-6.8	0.3	4.3	-9.7	5.4
CC(=O)c1ccc(NC(=O)c2ccc(N3C(=O)c4cccnc4C3=O)cc2)cc1	0.7	0.4	-2.6	1.3	6.2
CCOC(=O)c1ccc(NC(=O)CCc2nnc3ccc(N4CCCC4)nn23)cc1	0.4	0.3	-3.8	-2.9	1.6
COc1cc(CN(C)C(C)C(=O)Nc2ccc([N+](=O)[O-])cc2Cl)ccc1OC(F)F (stereo unspecified)	-3.6	0.3	1.5	2.0	-0.9
O=C(NCc1ccc(F)cc1)c1cccc2c1C(=O)c1ccc(N3CCC(Cc4ccccc4)CC3)cc1S2(=O)=O	0.5	27.6	232.4*	-441.1	6.5
O=C1/C(=C/C=C/c2ccccc2)Oc2c1ccc(O)c2CN1CCN(CCO)CC1	-33.1	4.0	42.8*	-55.9	-5.6
CC(=O)OCCn1c2nc(=O)[nH]c(=O)c-2nc2cc(C)c(C)cc21	156.5*	163.4*	+	i	166.4*
Cc1c(NC(=O)c2cc(-c3ccco3)on2)c(=O)n(-c2ccccc2)n1C	-1.6	-1.8	-1.8	0.8	-3.1
Cc1ccc(NC(=O)CCc2nc3sc4c(c3c(=O)[nH]2)CCCC4)c(Br)c1	-4.8	0.1	-15.0	-2.6	2.5
O=C(NCCCN1CCC(Cc2ccccc2)CC1)C1CCN(S(=O)(=O)N2CCC3(CC2)OCCO3)CC1	0.6	-0.1	-1.3	7.4	5.8
N#Cc1nnn(-c2ccc(Cl)cc2)c1N	1.2	-3.4	-2.2	2.7	1.8
CC(=O)Nc1ccc2c(c1)C(C)(C)C(C)N2C (stereo unspecified)	.	.	.	.	2.9
Cc1ccccc1NC(=O)Cc1nc(COC(=O)COc2ccc(C(C)(C)C)cc2)cs1	-1.6	-0.5	-4.9	1.5	17.2*
O=C(c1ccc(O)cc1)c1ccc(O)cc1O	0.9	12.1	-0.5	2.8	12.3*
CC(C)c1ccc(C2C3CSCC=C3C(C#N)=C(N)C2(C#N)C#N)cc1 (stereo unspecified)	.	.	.	.	11.8
SMILES	Keap1-Nrf2 PPI	LANA DNA inh	cardiac RTF act	Cardiac RTF inh	LANA-H2A inh
Cc1ccccc1C(=O)Nc1ccc2c(C#N)c3nc4ccccc4nc3n2c1	-2.2	4.2	9.5	-3.4	27.8*
Cc1ccccc1Nc1nc(N)nc(CN(C)c2ccccc2)n1	4.9	-0.7	-6.3	-3.8	28.1*
NC(=O)NN=C1CCn2cccc21	-1.1	8.0	-5.2	-7.5	.
CCC1c2ccc(C)n2CCN1C(=O)Nc1ccc(F)cc1 (stereo unspecified)	-2.6	8.4	9.0	-5.1	-0.3
COc1cccc(C2C(C(=O)c3ccc(C)o3)=C(O)C(=O)N2CCN2CCOCC2)c1 (stereo unspecified)	-4.3	-0.5	0.5	-5.3	9.5
NNC(=O)CNc1ccccc1Cl	-3.7	-1.0	1.4	-3.7	-2.2
COc1cccc(NC(=O)COC(=O)CC2CC3CCC2C3)c1 (stereo unspecified)	0.3	-5.1	3.8	-7.3	-4.8
CCOC(=O)c1ccc(-n2c(N)c(C(=O)NCc3ccco3)sc2=S)cc1	4.5	0.6	0.7	-0.5	-4.2
NC(=O)C1CCN(CC(=O)Nc2cc(Cl)ccc2Oc2ccccc2)CC1	-0.9	-1.0	7.0	-6.6	-3.5
Cn1nccc1NC(=O)Nc1cccc(Cl)c1Cl	-3.1	-2.3	60.8*	2.8	-3.1
O=C1c2ccccc2NC(c2cn[nH]c2-c2ccc(Cl)cc2)N1O (stereo unspecified)	12.2*	8.5	4.5	-8.9	1.1
CCOC(=O)c1sc(NC(=S)NC(=O)CC(C)C)cc1C	-3.3	-0.9	-0.5	4.5	-2.4
COc1ccc2c(c1OC)C(=O)OC2C1c2c(cc3c(c2OC)OCO3)CCN1C (stereo unspecified)	-2.5	1.7	5.6	6.0	5.3*!
CC(C)Oc1ccc(CNC(=O)CCC(=O)N2CC(C)Sc3ccccc32)cc1 (stereo unspecified)	-1.9	0.9	9.0	5.8	27.4*
c1coc(-c2nc(-c3ccco3)c(-c3ccco3)nc2-c2ccco2)c1	-2.6	5.7	-36.1	106.8*	-0.6
COc1ccc(-c2nn(CCC#N)cc2C(=O)Nc2cccc(C(=O)O)c2)cc1[N+](=O)[O-]	2.6	-0.4	-7.8	6.0	14.5*
COC(=O)c1cc2n(n1)CCN(Cc1ccccc1F)C2=O	5.3	0.1	-1.6	-7.6	9.0
COc1cccc(CCNC(=O)CC2C(=O)NCCN2CC(C)(C)C)c1 (stereo unspecified)	1.7	0.5	-4.7	-9.0	17.3*
Cc1c(N=Cc2ccc(Cl)o2)c(=O)n(-c2ccccc2)n1C	-4.5	0.3	2.3	-2.5	22.9*
CN1CCN(/N=C/c2ccc(N(c3ccccc3)c3ccccc3)cc2)CC1	-6.3	0.9	-4.9	6.2	-1.4
COc1cc(S(=O)(=O)N2CCCCC2)ccc1NC(=O)c1ccccc1Cl	-1.7	0.2	8.6	-1.0	0.3
Cc1cc(C(=O)COC(=O)CCc2nc3ccccc3s2)c(C)n1C	-3.9	-1.1	-6.2	5.7	12.5*

Assay outcomes (PubChem BioAssay)
